According to PubChem BioAssay (NCATS):
Records with an inconclusive call do not appear. Calls of active or inactive are those of the source. The call rests on the fitted dose curve; in most records, active means well fitted curve in the direction sought with a large enough effect; inconclusive means small, poorly fitted or top-dose-only effect, or another doubt; inactive means no such curve, though single readings can be large; an effect the other way counts as inactive or inconclusive.

How the values were obtained:
HACAT = assay: qHTS assay to identify novel small-molecules to repurpose for Merkel cell carcinoma treatment (AID 1296009); settings: MCC and control cell lines, CellTiter-Glo viability, 72 h; at 44.8 µM (top of the series) unless noted; further: nearly all actives have a fitted effect of over 60% in size
Method in brief: (§1)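 After compound transfer in DMSO, plates were kept 72 hr at 37 degree celsius. Luminescent ATP signal from CellTiter-Glo served as viability measure, normalized against DMSO and no-cell controls.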

HEK293T = assay: as above; settings: MCC and control cell lines, CellTiter-Glo viability, 72 h; series mostly up to 44.8 µM
Method in brief: as §1

NIH3T3 = assay: as above; settings: MCC and control cell lines, CellTiter-Glo viability, 72 h; at 44.8 µM (top of the series) unless noted
Method in brief: as §1

C33A = assay: Primary qHTS to identify gynecologic anti-cancer compounds using libraries of approved drugs and bioactive compounds (AID 1345084); settings: Gynecologic cancer cell panel viability, ATPlite luminescence, 48 h; series mostly up to 57.5 µM; further: on the % scale 0 is the no-effect control and ±100 the full control effect; nearly all actives have a fitted effect of over 55% in size
Method in brief: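 Luminescence from the ATPlite ATP-monitoring reagent indicates viable cell number; lower signal means cytotoxicity. Cells received compound 16 h after seeding and were exposed for 48 h across five concentrations.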

C[C@@H]1C[C@H](O[C@@H]2O[C@H](CO[C@@H]3OC[C@](O)(CO)[C@H]3O)[C@@H](O)[C@H](O)[C@H]2O)CC(C)(C)[C@H]1/C=C/[C@@H](C)O
inactive: outcome (HACAT) inactive [at 17.4 µM] | Potency (HEK293T) | outcome (NIH3T3) inactive [at 17.4 µM] | Potency (C33A)

C[C@@H]1O[C@@H](O[C@H]2[C@H](OC(C#N)c3ccc(O)cc3)O[C@H](CO)[C@@H](O)[C@@H]2O)[C@H](O)[C@H](O)[C@H]1O (stereo not given in full)
inactive: outcome (HACAT) inactive [at 17.4 µM] | Potency (HEK293T) | outcome (NIH3T3) inactive [at 17.4 µM] | Potency (C33A)

OC[C@H]1O[C@@H](Oc2cc(O)cc(/C=C/c3ccc(O)cc3)c2)[C@H](O)[C@@H](O)[C@@H]1O
inactive: outcome (HACAT) | Potency (HEK293T) | outcome (NIH3T3) | Potency (C33A)

CC1OC(O[C@H]2[C@@H](O)C[C@@]3(C)C([C@H](O)C[C@]4(C)C3CC=C3C5CC(C)(C)CC[C@]5(C(=O)OC5OC(CO)C(O)C(O)C5OC5OCC(OC6OCC(OC7OCC(O)C(O)C7O)C(O)C6O)C(OC6OCC(O)(CO)C6O)C5O)CC[C@]34C)[C@]2(C)CO)C(O)C(O)C1O (stereo not given in full)
inactive: outcome (HACAT) inactive [at 9.27 µM] | outcome (HEK293T) inactive [at 9.27 µM] | outcome (NIH3T3) inactive [at 9.27 µM] | activity change, negative = cytotoxicity (C33A) 4.56% [at 6.55 µM]

O=C(/C=C/c1c(C(=O)O)[nH]c2cc(Cl)cc(Cl)c12)Nc1ccccc1
inactive: outcome (HACAT) | Potency (HEK293T) | outcome (NIH3T3) | Potency (C33A)

CC(=O)OCC(=O)O[C@@H]1[C@H]2[C@@H](OC(=O)c3ccccc3)[C@@H](C)C[C@]2(O)[C@H](OC(C)=O)C2(C)[C@H]3CC(C)(C)C(=O)[C@@H]3CC1(OC(C)=O)[C@@H]2OC(C)=O (stereo not given in full)
inactive: outcome (HACAT) inactive [at 17.4 µM] | Potency (HEK293T) | outcome (NIH3T3) inactive [at 17.4 µM] | Potency (C33A)

CNC(=O)Nc1ccc(OC)c(NC(=O)NC(=O)c2cc(F)c(F)cc2Cl)c1
inactive: outcome (HACAT) | Potency (HEK293T) | outcome (NIH3T3) | Potency (C33A)

CC(C)CC(=O)OC[C@H]1O[C@@](COC(=O)CC(C)C)(O[C@H]2O[C@H](CO)[C@@H](O)[C@H](O)[C@H]2O)[C@@H](OC(=O)CC(C)C)[C@@H]1OC(=O)CC(C)C
inactive: outcome (HACAT) inactive [at 17.4 µM] | Potency (HEK293T) | outcome (NIH3T3) inactive [at 17.4 µM] | Potency (C33A)

O=C(Nc1cccnn1)N1CCC(=Cc2cccc(Oc3ccc(C(F)(F)F)cn3)c2)CC1
inactive: outcome (HACAT)

CN(NC(=O)CC(=O)NN(C)C(=S)c1ccccc1)C(=S)c1ccccc1
inactive: outcome (HACAT)

C/C=C1\[C@H](O[C@@H]2O[C@H](CO)[C@@H](O)[C@H](O)[C@H]2O)OC=C(C(=O)OC)[C@H]1CC(=O)OC
inactive: outcome (HACAT) inactive [at 17.4 µM] | Potency (HEK293T) | outcome (NIH3T3) inactive [at 17.4 µM] | Potency (C33A)

Nc1ncnc2c1ncn2[C@H]1CCCO1
inactive: outcome (HACAT) | Potency (HEK293T) | outcome (NIH3T3) | Potency (C33A)

O=C(O)c1ccc(CCCc2ccc(OCCc3ccc(F)cc3)cc2)o1
inactive: outcome (HACAT) | Potency (HEK293T) | outcome (NIH3T3) | Potency (C33A)

CC(=O)OC1C(O)C(C)=C(CCC(C)CC(=O)O)C2(C)CCCC(C)(C)C12 (stereo not given)
inactive: outcome (HACAT) | Potency (HEK293T) | outcome (NIH3T3) | Potency (C33A)

CC1CCC2C(C)(C)C(O)CCC2(C)C12Cc1c(O)cc3c(c1O2)C(N)=NC3 (stereo not given)
inactive: outcome (HACAT) | Potency (HEK293T) | outcome (NIH3T3) | Potency (C33A)

CCn1nnnc1NCc1ccc(C(C)C)cc1
inactive: outcome (HACAT) | Potency (HEK293T) | outcome (NIH3T3) | Potency (C33A)

COC(=O)[C@@]1(O)C=CC[C@@H]2[C@@]3(C)C[C@@H](c4ccoc4)OC(=O)[C@H]3CC[C@]21C
inactive: outcome (HACAT) | Potency (HEK293T) | outcome (NIH3T3) | Potency (C33A)

COc1cc(/C=C/c2cc(O)cc(O[C@@H]3O[C@H](CO)[C@@H](O)[C@H](O)[C@H]3O)c2)ccc1O
inactive: outcome (HACAT) inactive [at 17.4 µM] | Potency (HEK293T) | outcome (NIH3T3) inactive [at 17.4 µM] | Potency (C33A)

CC1(CO)CC2C(O)C(=O)C3(CO)CC3(C)C2C1 (stereo not given)
inactive: outcome (HACAT) | Potency (HEK293T) | outcome (NIH3T3) | Potency (C33A)

CC1=CC2(O)/C=C/C(C)(O)CC(O)/C=C/C(=O)OC23C(=O)NC(CC(C)C)C3C1C (stereo not given)
inactive: outcome (HACAT) inactive [at 17.4 µM] | Potency (HEK293T) | outcome (NIH3T3) inactive [at 17.4 µM] | Potency (C33A)

CC1(CCC(=O)O)C(=O)C=CC23CC4CC(OC4(C)C2O)C13 (stereo not given)
inactive: outcome (HACAT) | Potency (HEK293T) | outcome (NIH3T3) | Potency (C33A)

C[C@H]1CN(C[C@H](Cc2ccccc2)C(=O)NCC(=O)O)CC[C@@]1(C)c1cccc(O)c1
inactive: outcome (HACAT) | Potency (HEK293T) | outcome (NIH3T3) | Potency (C33A)

O=C(/C=C/c1ccc(O)cc1)OCC1=C[C@@H](O)[C@@H]2C=CO[C@@H](O[C@@H]3O[C@H](CO)[C@@H](O)[C@H](O)[C@H]3O)[C@H]12
inactive: outcome (HACAT) inactive [at 17.4 µM] | Potency (HEK293T) | outcome (NIH3T3) inactive [at 17.4 µM] | Potency (C33A)

COc1cc(COC2OC(CO)C(O)C(O)C2O)cc(OC)c1O (stereo not given)
inactive: outcome (HACAT) | Potency (HEK293T) | outcome (NIH3T3) | Potency (C33A)
